Sampled rows, rich in hits. Any-hit rate of the full collection: about 2.2%.
PAX8 inh HTS: lowers PAX8-driven luciferase in RMG-I cells; RMG-I TPO-luciferase reporter, SteadyGlo, 24 h; inhibition, % at 12.6 µM; 360,000 compounds, 1.2% hits;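 active = mean replicate inhibition at least 60% with every replicate also reaching 60%; inconclusive = only one of the two criteria is met; inactive = mean below 60% and not all replicates reaching 60%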;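 also: luciferase light reporting Pax8 driven TPO promoter activity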
EWS-Fli block: inhibitors of EWS/Fli oncoprotein transcriptional activity. A673 NR0B1-luciferase reporter, viability-normalised. inhibition, % at 12.6 µM. 350,000 compounds, 0.67% hits. AID 651661;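 active = mean inhibition of at least 50% after viability correction, with every replicate also passing that limit; inconclusive = mean reaches 50% but only one of two replicates passes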;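 also: firefly luciferase signal divided by Alamar Blue viability fluorescence both relative to DMSO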
Shn3 inh set2: reduces Shn3 3'UTR luciferase signal in osteoblasts. Clone20 osteoblast Shn3 3'UTR firefly luciferase, 24 h. inhibition, % at 12.5 µM. 360,000 compounds, 0.52% hits. AID 588674;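 active = mean inhibition of at least 75% with every replicate also reaching 75%; inconclusive = mean inhibition at least 75% but some replicate below; inactive = mean inhibition below 75%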
EBV LMP1 NFkB: Epstein-Barr LMP1 NF-kappaB reporter inhibition; LMP1-induced NF-kappaB luciferase reporter cells, luminescence; inhibition, % at 12.5 µM; 350,000 compounds, 0.69% hits; AID 504558; in the data active = inhibition above about 41%; inconclusive = no clear call, values can overlap the other calls
LGR2 inh: blocks bursicon-induced cAMP signaling via Drosophila LGR2; 380,000 compounds, 0.35% hits; HEK293 LGR2, CRE-luciferase, bursicon-stimulated, 4 h; inhibition, % at 9.99 µM; AID 720647;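 active = drop in luminescence signal, shown as inhibition above about 50% in the replicate tests, limit read from the data, passing the limit was not always enough; inconclusive = probably only some replicates passing the limit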;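 also: agonist challenge used bursicon conditioned medium at about half maximal strength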
MITF TRPM1 inh: MITF TRPM1 promoter inhibition in SK-MEL-5 cells. inhibition, % at 12.5 µM. 330,000 compounds, 0.83% hits. SK-MEL-5 TRPM1 promoter luciferase, 24 h;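 active = mean inhibition across replicates of 60% or more, whatever share of single replicates reaches that level; inconclusive = some that reach 60%, reason not given; inactive = mean inhibition across replicates below 60%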
Hits are given with their value; – = inactive; ? = inconclusive; · = not tested or not shown; ! = a repeat was not active.

SMILES | PAX8 inh HTS | EWS-Fli block | Shn3 inh set2 | EBV LMP1 NFkB | LGR2 inh | MITF TRPM1 inh
Cc1cc(N)c2cc(NC(=O)/C=C/c3ccccc3Cl)ccc2n1 | · | · | · | – | · | 100
FC(F)(F)c1nnc2c(Sc3ccc(Cl)cc3)nc3ccccc3n12 | 88 | · | – | – | · | 78
CCCc1cc(C(=O)O)c2ccccc2n1 | · | · | – | – | · | –
C[C@@H]1CCCCO[C@H](CN(C)Cc2ccc(C(F)(F)F)cc2)[C@@H](C)CN([C@H](C)CO)C(=O)c2cc(NC(=O)Cc3ccccc3)ccc2O1 | – | – | · | · | – | ·
Cc1ccc2nsnc2c1NC(=O)c1ccc(-c2cc(Cl)ccc2Cl)o1 | · | · | – | – | · | 72
CC[N+](C)(C)CC/C=C1/c2ccccc2Sc2ccc(Cl)cc21 | – | – | – | · | – | ·
O=C(c1ccccc1)c1cc(Cl)ccc1N1C(=O)C=CC1=O | ? | – | ? | – | · | 84
CCOC(=O)c1c(C)oc2c1cc(O)c1ccccc12 | · | · | – | – | · | –
COc1ccc(NC(=O)c2oc3ccccc3c2CSC)cc1S(=O)(=O)N1CCOCC1 | · | – | – | – | – | –
COc1ccc(NC(=O)N(C)C[C@@H]2Oc3ccc(NC(=O)Cn4cnnn4)cc3C(=O)N([C@@H](C)CO)C[C@H]2C)cc1 | · | – | · | · | – | ·
Cc1ccc(N(C)S(=O)(=O)c2ccc(-c3cnc(C4CC4)o3)cc2)cc1 | – | 52 | – | – | – | –
Cc1ccc(S(=O)(=O)Nc2ccc3c(c2)C(=O)N([C@H](C)CO)C[C@@H](C)[C@H](CN(C)C(=O)Nc2ccccc2)OCCCC[C@H](C)O3)cc1 | · | · | · | · | – | ·
Fc1ccc(-[n+]2nc(Nc3ccccc3)sc2-c2c(Cl)cccc2Cl)cc1 | – | – | – | – | 71 | –
COCCCNC(=O)C(=O)NC1CCCCCC1 | – | – | – | – | – | –
CC1=C2[C@@H](c3ccccc3)OB(O)C[C@@H]2[C@@H]2C(=O)N(Cc3ccccc3)C(=O)[C@@H]2C1 | – | – | · | · | · | ·
CC(C)NC(=O)N1CC2(C1)[C@H](c1ccccc1)[C@H](CO)N2C(=O)C1CCC1 | · | – | · | · | – | ·
CN(C)/N=C/c1ccc(OC(=O)c2cccc([N+](=O)[O-])c2)cc1 | – | – | – | – | – | –
Cc1ccc2[nH]c(C)c(/C=C/c3cc[n+](C)cc3)c2c1 | 78 | – | – | – | – | –
COc1ccc(NC(=O)N(C)C[C@H]2Oc3ccc(NS(=O)(=O)c4ccc(F)cc4)cc3C(=O)N([C@@H](C)CO)C[C@H]2C)cc1 | · | – | · | · | – | ·
COc1ccc(-c2nn(-c3ccccc3)cc2/C=N/N2C(=O)CSC2=S)cc1 | · | · | – | – | · | 104
Clc1ccc(-n2nnnc2Sc2ncnc3sccc23)cc1 | · | · | – | 51 | – | 66
C[C@H](CO)N1C[C@H](C)[C@H](CN(C)C(=O)Nc2cccc3ccccc23)OCCCC[C@H](C)Oc2ccc(NC(=O)NC3CCCCC3)cc2C1=O | – | – | · | · | 60 | ·
C[C@H](CO)N1C[C@H](C)[C@H](CN(C)S(=O)(=O)c2ccc(Cl)cc2)OCc2ccccc2-c2c(n(C)c3ccccc23)C1=O | 88! | – | – | – | – | ·
COc1cc(/C=C2\N=C(C)OC2=O)cc(Cl)c1OC(C)=O | – | – | – | – | – | –
CO[C@@H]1CN(C)C(=O)c2ccc(NS(=O)(=O)c3ccccc3)cc2OC[C@@H](C)N(Cc2cccnc2)C[C@@H]1C | – | – | · | · | – | ·
SMILES | PAX8 inh HTS | EWS-Fli block | Shn3 inh set2 | EBV LMP1 NFkB | LGR2 inh | MITF TRPM1 inh
C[C@@H]1CCCCO[C@H](CN(C)Cc2ccc(C(F)(F)F)cc2)[C@@H](C)CN([C@@H](C)CO)C(=O)c2cc(NS(=O)(=O)c3ccc(Cl)cc3)ccc2O1 | 113 | – | · | · | – | ·
C[C@@H]1CN([C@@H](C)CO)S(=O)(=O)c2ccc(Br)cc2O[C@@H]1CN(C)C(=O)C1CCC1 | · | – | · | · | – | ·
CCCNC(=O)N1CC2(C1)CN(C(=O)CCC)[C@@H](CO)c1[nH]c3cc(OC)ccc3c12 | · | – | · | · | – | ·
CC(C)NC(=O)NCC[C@@H]1CC[C@@H](NS(=O)(=O)c2ccccc2)[C@@H](CO)O1 | · | – | · | · | – | ·
O=S(=O)(CC(CN1CCCCC1)N1CCCCC1)c1ccccc1 (stereo unspecified) | 64 | – | – | – | – | –
O=C(Nc1cccnc1)c1ccc([N+](=O)[O-])s1 | 67 | – | – | – | – | 75
O=C(Nc1nccs1)c1ccccc1[N+](=O)[O-] | 63 | – | – | – | · | –
COc1ccccc1S(=O)(=O)N1CC[C@@H]2[C@H](CO)Nc3ccc(-c4ccc(F)cc4)cc3[C@@H]21 | 67 | – | · | · | – | ·
COc1ccc(NC(=O)N[C@@H]2CC[C@H](CCn3cc(-c4ccccn4)nn3)O[C@H]2CO)cc1 | – | – | · | · | – | ·
O=C(C[C@H]1CC[C@H](NC(=O)C2CCOCC2)[C@@H](CO)O1)NCC1CC1 | – | · | · | · | – | ·
COc1cccc(S(=O)(=O)Nc2ccc3c(c2)[C@H]2C[C@@H](CC(=O)NCc4ccc(Cl)cc4)O[C@H](CO)[C@H]2O3)c1 | 63 | – | · | · | – | ·
O=C(Nc1ccc(Cl)cc1)/C(=C/c1cccc(O)c1)c1nc2ccccc2s1 | 98 | – | 93 | – | 86 | 92
Cc1ccc(/C=C/C(=O)C2C(=O)c3ccccc3C2=O)cc1 | · | · | – | 47 | – | –
C=CCNC(=O)c1ccc(CSc2nc3ccccc3s2)cc1 | – | – | – | – | – | –
Cc1cccc(Cn2cc(/C=C/[N+](=O)[O-])c3ccccc32)c1 | · | · | – | – | · | –
COC(=O)[C@H]1[C@H](CO)[C@H]2Cn3c(ccc(-c4cccc(F)c4)c3=O)[C@H]2N1CC1CCCC1 | – | – | · | · | – | ·
N=c1n(Cc2ccccc2)c2ccccc2n1Cc1ccccc1 | – | · | – | – | – | –
COc1ccc(S(=O)(=O)Nc2ccc3c(c2)CC(=O)N([C@H](C)CO)C[C@H](C)[C@@H](CN(C)Cc2ccc(Cl)c(Cl)c2)O3)cc1 | 75 | – | · | · | – | ·
CC(C)(C)OC(=O)NCC(=O)N1CCC(C(=O)O)CC1 | · | · | – | – | · | –
Cc1ccccc1S(=O)(=O)NCC[C@@H]1CC[C@H](NS(=O)(=O)c2ccccc2C)[C@H](CO)O1 | – | – | · | · | – | ·
O=C(Nc1ccc(OC(F)(F)F)cc1)c1[nH]ncc1[N+](=O)[O-] | – | – | – | – | – | 70.1

High-throughput results (PubChem BioAssay)
